From PubChem BioAssay (NCATS)
Values joined by “and” are separate entries in the source; they are usually repeats but may differ in a detail not shown here. Identical values can stand only once. Inconclusive results are not listed. Where a call stands in place of a potency, no number is given. Some structures have more than one record in an assay (separate samples or runs), and their calls can disagree. Active and inactive are the calls of the source. The call rests on the fitted dose curve; in most records, active means well fitted inhibition curve with a large enough effect; inconclusive means small, poorly fitted or top-dose-only effect; inactive means flat fitted curve, though single readings scatter. *1 amine or outer side, *2 acyl side, *3 side chain or, on linkers, in order; H or OH if unused. Where a SMILES comes first, the peptide text is derived from it. Bridges are numbered along the chain shown (N, C = ends). X6 = O=C(CCC[*:2])[*:1]
Further: nearly all actives have a fitted effect of over 65% in size.

These compounds were tested against Glutathione peroxidase 1 (Homo sapiens) (UniProt P07203) (assay: Primary qHTS Assay for Inhibitors of Recombinant Selenoprotein Glutathione Peroxidase 1 (GPX1) (AID 1845191)). Details: recombinant GPX1, GR-coupled NADPH fluorescence, 15 min; series mostly up to 48.8 µM.
Chain of Glutathione peroxidase 1 (Homo sapiens) (P07203 whole entry, looked up): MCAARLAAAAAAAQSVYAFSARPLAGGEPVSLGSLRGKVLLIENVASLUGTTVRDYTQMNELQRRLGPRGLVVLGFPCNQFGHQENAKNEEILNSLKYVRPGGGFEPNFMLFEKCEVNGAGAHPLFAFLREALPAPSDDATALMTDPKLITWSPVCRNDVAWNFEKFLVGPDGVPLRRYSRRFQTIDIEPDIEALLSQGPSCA
Outline: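 10 nM GPX1 + cpd, 30 min RT; start w/ 1 mM GSH, 0.5 mM cumene hydroperoxide, 0.5 mM NADPH, 100 nM GR, 0.01% BSA; buffer 50 mM Tris-HCl pH 7.5, 2 mM EDTA, 150 mM NaCl; Fl 340/450, 0 & 15 min.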
`COc1cc(NC(=O)c2ccccn2)ccc1Cl` was tested, and the Potency was “inactive”. For `Oc1ccc([C@H]2COc3cc(O)ccc3C2)cc1`, the Potency was “inactive”. With `C[C@@H]1O[C@@H](O[C@H]2[C@H](O[C@H]3CO[C@@H](O[C@H]4CC[C@@]5(C)C(CC[C@]6(C)C5CC[C@]57OC[C@@]8(CC[C@](C)(CO)CC85)[C@H](O)C[C@]76C)C4(C)C)[C@H](O[C@@H]4O[C@H](CO)[C@@H](O)[C@H](O)[C@H]4O)[C@H]3O)O[C@H](CO)[C@@H](O)[C@@H]2O)[C@H](O)[C@H](O)[C@H]1O` (some centres undefined) the Potency was “inactive”. With `COC(=O)C1=COC(OC2OC(CO)C(O)C(O)C2O)C2C1CC(OC(=O)C(O)CC(=O)O)C2C` (centres undefined) the Potency was “inactive”. With `c1ccc(Cc2ncc3c(n2)CCNCC3)cc1` the Potency was “inactive”. With `COC(=O)C1C(CC(C)=O)C=CC(O)C12Oc1cc(C)cc(O)c1C2=O` (centres undefined) the Potency was “inactive”. `CC(=O)OC[C@@]12[C@@H](OC(C)=O)C[C@@H](C)[C@](C)([C@@H]3C[C@H]4C=CO[C@H]4O3)[C@H]1CCC[C@]21CO1` was tested, and the Potency was “inactive”. In the case of `COc1ccc([C@H]2Cc3cccc(O)c3C(=O)O2)cc1`, the Potency is reported as “inactive”. With `COc1cc(C2Oc3c(OC)cc(CCCO[C@@H]4O[C@H](CO)[C@@H](O)[C@H](O)[C@H]4O)cc3C2CO)ccc1O` (some centres undefined) the Potency was “inactive”. In the case of `COc1cc(/C=C/C(=O)OC[C@H]2O[C@H](O[C@]3(CO)O[C@H](CO)[C@@H](O)[C@@H]3O)[C@H](O)[C@@H](O)[C@@H]2O)cc(OC)c1O`, the Potency is reported as “inactive”. For `C[C@]1(O)CC[C@@H]2C(C(=O)O)=CO[C@@H](O[C@@H]3O[C@H](COC(=O)c4ccc(O)cc4)[C@@H](O)[C@H](O)[C@H]3O)[C@@H]21`, the Potency was “inactive”.

What follows are compounds tested against Phospholipid hydroperoxide glutathione peroxidase GPX4 (Homo sapiens) (UniProt P36969) (assay: Primary qHTS Assay for Inhibitors of Recombinant Selenoprotein Glutathione Peroxidase 4 (GPX4) (AID 1845192; further: potency means the concentration at half of the fitted maximal effect)). Details: recombinant GPX4, GR-coupled NADPH fluorescence, 15 min; series mostly up to 50 µM.
Chain of Phospholipid hydroperoxide glutathione peroxidase GPX4 (Homo sapiens) (P36969 whole entry, looked up): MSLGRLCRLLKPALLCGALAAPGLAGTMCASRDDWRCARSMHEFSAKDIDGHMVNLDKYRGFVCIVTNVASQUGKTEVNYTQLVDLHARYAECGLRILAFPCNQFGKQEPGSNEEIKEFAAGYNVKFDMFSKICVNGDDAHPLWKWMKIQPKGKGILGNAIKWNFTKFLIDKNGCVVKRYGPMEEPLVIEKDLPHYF
Outline: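 NADPH consumption, followed by fluorescence at 340/450 nm between 0 and 15 min, reports GPX4 activity via coupled glutathione reductase (100 nM). Enzyme 200 nM was pre-exposed to compound 30 min; 0.5 mM cumene hydroperoxide and 1 mM GSH served as substrates.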
`N[C@H]1C[C@H]1c1ccc(-c2cccc(O)c2)cc1` was tested, and the Potency was “inactive”. `CC(C)NC[C@H](O)COc1ccc(CCOCC2CC2)cc1` was tested, and the Potency was “inactive”. With `NCc1ccc(OCCCc2sc(-c3ccc4c(c3)/C(=N/Nc3nc5ccccc5s3)CCC4)nc2C(=O)O)cc1` the Potency was “inactive”. For `COc1cc(N2CCC(N(C)C)CC2)ccc1Nc1ncc(Cl)c(Nc2ccccc2P(C)(C)=O)n1`, the Potency was “inactive”. In the case of `CC1(C)CCC(C)(C)c2cc([C@@H](O)C(=O)Nc3ccc(C(=O)O)cc3F)ccc21`, the Potency is reported as “inactive”. `CCOc1nc2cccc(C(=O)OCc3oc(=O)oc3C)c2n1Cc1ccc(-c2ccccc2-c2noc(O)n2)cc1` was tested, and the Potency was “inactive and 12.6 µM (active)”. In the case of `COc1cc(/C=C/C(=O)O[C@H]2[C@H](O)[C@@H](CO)O[C@@]2(CO)O[C@H]2O[C@H](COC(=O)c3ccc(O)cc3)[C@@H](O)[C@H](O)[C@H]2O)cc(OC)c1OC`, the Potency is reported as “inactive”. In the case of `O=C1NC(=Nc2ccccc2F)S/C1=C\c1ccc(C(=O)O)cc1`, the Potency is reported as “inactive”. `CC1(C)CC[C@]2(C(=O)O)CC[C@]3(C)C(=CCC4[C@@]5(C)CC[C@H](O[C@@H]6O[C@H](C(=O)O)[C@@H](O)[C@H](O)[C@H]6O)C(C)(CO)C5CC[C@]43C)C2C1` (some centres undefined) was tested, and the Potency was “inactive”. In the case of `CC12CCC3C(C)(C)C(O)CCC3(C)C1Cc1c(oc(C(=O)O)cc1=O)O2` (centres undefined), the Potency is reported as “inactive”. `CC1=C(C)C(=O)OC(C(C)C2C(O)CC3C4C5OC5C5(O)CC(OC6OC(CO)C(O)C(O)C6O)CC(O)C5(C)C4CCC32C)C1` (centres undefined) was tested, and the Potency was “inactive”. With `COc1cc(COC2OC(CO)C(O)C(O)C2O)cc(OC)c1O` (centres undefined) the Potency was “inactive”. For `O=C(c1ccc(C#Cc2cccc(F)c2)cn1)N1CC2CC2C1` (centres undefined), the Potency was “inactive”. In the case of `Nc1ccn([C@@H]2C(F)=C(CO)[C@@H](O)[C@H]2O)c(=O)n1`, the Potency is reported as “inactive”. For `CC[C@H]1OC(=O)C[C@@H](O)[C@H](C)[C@@H](O[C@@H]2O[C@H](C)[C@@H](O)[C@H](N(C)C)[C@H]2O)[C@@H](CCN2C[C@H](C)C[C@H](C)C2)C[C@@H](C)C(=O)/C=C/C(C)=C/[C@@H]1CO[C@@H]1O[C@H](C)[C@@H](O)[C@@H](OC)[C@H]1OC`, the Potency was “inactive”. For `CC1(C)C[C@H]2C3=CCC4[C@@]5(C)CC[C@H](O[C@H]6O[C@H](C(=O)O)[C@@H](O)[C@H](O)[C@H]6O[C@H]6O[C@H](CO)[C@@H](O)[C@H](O)[C@H]6O[C@@H]6O[C@H](CO)[C@@H](O)[C@H](O)[C@H]6O)[C@](C)(CO)C5CC[C@@]4(C)[C@]3(C)CC[C@@]2(C)[C@H](O[C@@H]2OC[C@H](O)[C@H](OC3O[C@H](CO)[C@@H](O)[C@H](O)[C@H]3O)[C@H]2O)[C@@H]1O` (some centres undefined), the outcome was “inactive [at 9.73 µM]”. `Cc1cc(O)cc(Oc2cc(C)c(C(=O)O)c(O)c2)c1` was tested, and the Potency was “inactive”. For `COC(=O)[C@H](OC(C)=O)[C@H]1C(C)(C)C(=O)[C@H]2CC3=C4CC(=O)O[C@@H](c5ccoc5)[C@]4(C)CCC3[C@@]1(C)C2=O` (some centres undefined), the Potency was “inactive”. With `C=C1CC[C@@H]2[C@](C)(CO[C@@H]3O[C@H](CO)[C@@H](O)[C@H](O)[C@H]3O)CCC[C@@]2(C)[C@@H]1CCC1=CCOC1=O` the Potency was “inactive”. With `O=C1C[C@@H](c2ccc(O)cc2)Oc2cc(O)ccc21` the Potency was “inactive”. `N[C@@H](CC(=O)N1CCn2c(nnc2C(F)(F)F)C1)Cc1[nH]nc2c(F)c(F)ccc12` was tested, and the Potency was “inactive”. With `C[C@]1(OC(=O)/C=C/c2ccccc2)C[C@H](O)[C@]2(O)C=CO[C@@H](O[C@@H]3O[C@H](CO)[C@@H](O)[C@H](O)[C@H]3O)C12` (some centres undefined) the Potency was “inactive”. For `CO[C@@H]1CC[C@H](OC[C@]2(COC(=O)c3ccc(C)[nH]3)[C@H](OC(C)=O)CC[C@@]3(C)[C@@H]4CC=C(C)[C@@H](C5=C(O)C(=O)OC5O)[C@]4(C)CC[C@@H]32)O[C@H]1C` (some centres undefined), the Potency was “inactive”. In the case of `CC(C)c1cc2c(c(O)c1O[C@@H]1O[C@H](CO)[C@@H](O)[C@H](O)[C@H]1O)CC1(O)CCC(O)C(C)(C)C1CC2` (some centres undefined), the Potency is reported as “inactive”. In the case of `O=C(O)c1ccc(CCCc2ccc(OCCc3ccc(F)cc3)cc2)o1`, the Potency is reported as 16.1 µM (active). For `CC[C@H](C)[C@@H]1NC(=O)[C@H](Cc2ccc(OC)cc2)NC(=O)CCCSC[C@@H](C(=O)N2CCC[C@H]2C(=O)N[C@@H](CC(C)C)C(=O)NCC(N)=O)NC(=O)[C@H](CC(N)=O)NC(=O)[C@H](CCC(N)=O)NC1=O` (Y(Me)IQNCPLG-NH2; linker N-5 via X6), the Potency was “inactive”. In the case of `CC1(CO)CC2C(O)C(=O)C3(CO)CC3(C)C2C1` (centres undefined), the Potency is reported as “inactive”. `COc1cc(NC(=O)c2ccccn2)ccc1Cl` was tested, and the Potency was “inactive”. `Oc1ccc([C@H]2COc3cc(O)ccc3C2)cc1` was tested, and the Potency was “inactive”. With `C[C@@H]1O[C@@H](O[C@H]2[C@H](O[C@H]3CO[C@@H](O[C@H]4CC[C@@]5(C)C(CC[C@]6(C)C5CC[C@]57OC[C@@]8(CC[C@](C)(CO)CC85)[C@H](O)C[C@]76C)C4(C)C)[C@H](O[C@@H]4O[C@H](CO)[C@@H](O)[C@H](O)[C@H]4O)[C@H]3O)O[C@H](CO)[C@@H](O)[C@@H]2O)[C@H](O)[C@H](O)[C@H]1O` (some centres undefined) the Potency was “inactive”. `COC(=O)C1=COC(OC2OC(CO)C(O)C(O)C2O)C2C1CC(OC(=O)C(O)CC(=O)O)C2C` (centres undefined) was tested, and the Potency was “inactive”. With `c1ccc(Cc2ncc3c(n2)CCNCC3)cc1` the Potency was “inactive”. In the case of `COC(=O)C1C(CC(C)=O)C=CC(O)C12Oc1cc(C)cc(O)c1C2=O` (centres undefined), the Potency is reported as “inactive”. `CC(=O)OC[C@@]12[C@@H](OC(C)=O)C[C@@H](C)[C@](C)([C@@H]3C[C@H]4C=CO[C@H]4O3)[C@H]1CCC[C@]21CO1` was tested, and the Potency was “inactive”. In the case of `COc1ccc([C@H]2Cc3cccc(O)c3C(=O)O2)cc1`, the Potency is reported as “inactive”. For `COc1cc(C2Oc3c(OC)cc(CCCO[C@@H]4O[C@H](CO)[C@@H](O)[C@H](O)[C@H]4O)cc3C2CO)ccc1O` (some centres undefined), the Potency was “inactive”. With `COc1cc(/C=C/C(=O)OC[C@H]2O[C@H](O[C@]3(CO)O[C@H](CO)[C@@H](O)[C@@H]3O)[C@H](O)[C@@H](O)[C@@H]2O)cc(OC)c1O` the Potency was “inactive”. With `C[C@]1(O)CC[C@@H]2C(C(=O)O)=CO[C@@H](O[C@@H]3O[C@H](COC(=O)c4ccc(O)cc4)[C@@H](O)[C@H](O)[C@H]3O)[C@@H]21` the Potency was “inactive”.
